Inconclusive results are not listed. Calls of active or inactive are those of the source. The call rests on the fitted dose curve; in most records, active means well fitted curve in the direction sought with a large enough effect; inconclusive means small, poorly fitted or top-dose-only effect, or another doubt; inactive means no such curve, though single readings can be large; an effect the other way counts as inactive or inconclusive.
Columns and labels:
[1] = Quantitative High-Throughput drug screen in 47 multiple myeloma cell lines against the NCATS MIPE library collection: MMM1_PLB cell viability assay (AID 1918976); further: nearly all actives have a fitted effect of over 35% in size
Procedure, shortened: (§1)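 MIPE 4.0 approved/investigational drugs; 500 cells/well; 48 h 37 °C humidified 5% CO2; CTG luminescence readout; DMSO = 100%, media = 0% viability.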

[2] = Quantitative High-Throughput drug screen in 47 multiple myeloma cell lines against the NCATS MIPE library collection: NCIH929_DSMZ cell viability assay (AID 1918978); further: nearly all actives have a fitted effect of over 35% in size
Procedure, shortened: as §1

[3] = Quantitative High-Throughput drug screen in 47 multiple myeloma cell lines against the NCATS MIPE library collection: OCIMY1_PLB cell viability assay (AID 1918979); further: nearly all actives have a fitted effect of over 35% in size; on viability: series mostly up to about 46 µM
Procedure, shortened: as §1

[4] = Quantitative High-Throughput drug screen in 47 multiple myeloma cell lines against the NCATS MIPE library collection: MM1S_ATCC cell viability assay (AID 1918980); further: nearly all actives have a fitted effect of over 45% in size; on viability (% of control): series mostly up to about 46 µM
Procedure, shortened: as §1

[5] = Quantitative High-Throughput drug screen in 47 multiple myeloma cell lines against the NCATS MIPE library collection: MM1R_ATCC cell viability assay (AID 1918981); further: nearly all actives have a fitted effect of over 35% in size
Procedure, shortened: as §1

[6] = Quantitative High-Throughput drug screen in 47 multiple myeloma cell lines against the NCATS MIPE library collection: LP1_DSMZ cell viability assay (AID 1918982); further: nearly all actives have a fitted effect of over 35% in size
Procedure, shortened: as §1

[7] = Quantitative High-Throughput drug screen in 47 multiple myeloma cell lines against the NCATS MIPE library collection: KMS28PE_JCRB cell viability assay (AID 1918983); further: nearly all actives have a fitted effect of over 35% in size
Procedure, shortened: as §1

[8] = Quantitative High-Throughput drug screen in 47 multiple myeloma cell lines against the NCATS MIPE library collection: L363_DSMZ cell viability assay (AID 1918984); further: nearly all actives have a fitted effect of over 40% in size
Procedure, shortened: as §1

[9] = Quantitative High-Throughput drug screen in 47 multiple myeloma cell lines against the NCATS MIPE library collection: KMS34_JCRB cell viability assay (AID 1918985); further: nearly all actives have a fitted effect of over 40% in size
Procedure, shortened: as §1

[10] = Quantitative High-Throughput drug screen in 47 multiple myeloma cell lines against the NCATS MIPE library collection: OCIMY7_PLB cell viability assay (AID 1918987); further: nearly all actives have a fitted effect of over 65% in size; on viability (% of DMSO): series mostly up to about 46 µM
Procedure, shortened: as §1

[11] = Quantitative High-Throughput drug screen in 47 multiple myeloma cell lines against the NCATS MIPE library collection: OCIMY5_PLB cell viability assay (AID 1918988); further: nearly all actives have a fitted effect of over 65% in size
Procedure, shortened: as §1

[12] = Quantitative High-Throughput drug screen in 47 multiple myeloma cell lines against the NCATS MIPE library collection: OPM1_PLB cell viability assay (AID 1918989); further: nearly all actives have a fitted effect of over 40% in size; on viability (% of control): series mostly up to about 46 µM
Procedure, shortened: as §1

[13] = Quantitative High-Throughput drug screen in 47 multiple myeloma cell lines against the NCATS MIPE library collection: SKMM1_PLB cell viability assay (AID 1919863); details: SKMM1 myeloma viability, CellTiter-Glo ATP, 48 h; viability: stronger effect = lower value; further: nearly all actives have a fitted effect of over 35% in size; on viability: series mostly up to about 46 µM
Procedure, shortened: as §1

[14] = Quantitative High-Throughput drug screen in 47 multiple myeloma cell lines against the NCATS MIPE library collection: U266_ATCC cell viability assay (AID 1919864); further: nearly all actives have a fitted effect of over 35% in size
Procedure, shortened: as §1

[15] = Quantitative High-Throughput drug screen in 47 multiple myeloma cell lines against the NCATS MIPE library collection: XG6_PLB cell viability assay (AID 1919865); further: nearly all actives have a fitted effect of over 40% in size
Procedure, shortened: as §1

[16] = Quantitative High-Throughput drug screen in 47 multiple myeloma cell lines against the NCATS MIPE library collection: XG1_PLB cell viability assay (AID 1919866); further: nearly all actives have a fitted effect of over 35% in size
Procedure, shortened: as §1

[17] = Quantitative High-Throughput drug screen in 47 multiple myeloma cell lines against the NCATS MIPE library collection: VP6_DJ cell viability assay (AID 1919867); further: nearly all actives have a fitted effect of over 40% in size
Procedure, shortened: as §1

[18] = Quantitative High-Throughput drug screen in 47 multiple myeloma cell lines against the NCATS MIPE library collection: MOLP8_DSMZ cell viability assay (AID 1918977); further: nearly all actives have a fitted effect of over 45% in size
Procedure, shortened: as §1

[19] = Quantitative High-Throughput drug screen in 47 multiple myeloma cell lines against the NCATS MIPE library collection: KMS26_JCRB cell viability assay (AID 1918975); further: nearly all actives have a fitted effect of over 45% in size
Procedure, shortened: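 Myeloma cell lines, 500 cells per well, exposed to MIPE 4.0 library compounds for 48 h at 37C, 5% CO2. Viability from ATP by CellTiter-Glo luminescence; normalised to DMSO (100%) and media-only (0%) wells.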
Potency means the concentration at half of the fitted maximal effect.

CC=C1NC(=O)[C@H]2CSSCCC=C[C@H](CC(=O)N[C@H](C(C)C)C(=O)N2)OC(=O)[C@H](C(C)C)NC1=O
active: Potency [1] 0.935 µM | Potency [2] 0.0526 µM | Potency [3] 0.118 µM | Potency [4] 0.0332 µM | Potency [5] 0.0166 µM | Potency [6] 0.0118 µM | Potency [7] 0.0209 µM | Potency [8] 0.0066 µM | Potency [9] 0.0264 µM | Potency [10] 0.059 µM | Potency [11] 0.0066 µM | Potency [12] 0.0132 µM | Potency [13] 0.0418 µM | Potency [14] 0.0372 µM | Potency [15] 0.0235 µM | Potency [16] 0.0264 µM | Potency [17] 0.001 µM

CCCn1c(=O)c2[nH]c(-c3cnn(Cc4cccc(C(F)(F)F)c4)c3)nc2n(CC)c1=O
inactive: Potency [2] | Potency [3] | Potency [7] | Potency [12] | Potency [14] | Potency [16]
active: Potency [1] 13.2 µM | Potency [18] 5.9 µM | Potency [4] 16.6 µM | Potency [6] 10.5 µM | Potency [11] 23.5 µM

COc1ccc(CC2c3cc(OC)c(OC)cc3CC[N+]2(C)CCC(=O)OCCCCCOC(=O)CC[N+]2(C)CCc3cc(OC)c(OC)cc3C2Cc2ccc(OC)c(OC)c2)cc1OC (stereo unspecified)
inactive: viability (% of DMSO) [19] 102% [at 5.15 µM] | viability (% of control) [6] 101% [at 5.15 µM] | viability, % of DMSO control [7] 105% [at 5.15 µM] | viability (% of control) [12] 96.3% [at 5.15 µM] | viability (% of DMSO control) [14] 135% [at 5.15 µM]
active: Potency [10] 4.13 µM | Potency [16] 1.46 µM

CC(=O)SC[C@@H](C)C(=O)N1CCC[C@H]1C(=O)N[C@@H](Cc1ccccc1)C(=O)O
inactive: Potency [18] | Potency [2] | Potency [3] | Potency [5] | Potency [6] | Potency [10] | Potency [12] | viability [13] 151% | Potency [16]
active: Potency [1] 1.87 µM

COc1cc2c(Nc3ccc(NC(=O)c4ccccc4)cc3)ncnc2cc1OCCCN1CCOCC1
inactive: Potency [8]
active: Potency [19] 37.2 µM | Potency [2] 16.6 µM | Potency [3] 23.5 µM | Potency [5] 23.5 µM | Potency [10] 2.64 µM | Potency [11] 18.7 µM | Potency [12] 20.9 µM | Potency [14] 23.5 µM | Potency [15] 14.8 µM | Potency [16] 20.9 µM | Potency [17] 14.8 µM

Cn1c(CNc2ccc(C(=N)N)cc2)nc2cc(C(=O)N(CCC(=O)O)c3ccccn3)ccc21
inactive: Potency [19] | Potency [18] | Potency [5] | Potency [7] | Potency [8] | Potency [10] | Potency [11] | Potency [12] | viability [13] 127% | Potency [15] | Potency [16]
active: Potency [4] 14.4 µM

O=C(NCCS(=O)(=O)c1ccc(C(F)(F)F)cn1)c1ccc(Cl)cc1
inactive: Potency [1] | Potency [18] | Potency [2] | Potency [3] | Potency [4] | Potency [6] | Potency [7] | Potency [8] | Potency [9] | Potency [12] | viability [13] 128% | Potency [14] | Potency [16]

C[C@@H]1CN(CC(=O)Nc2ccc3c(c2)Cc2cccc(-c4cc(=O)cc(N5CCOCC5)o4)c2S3)C[C@H](C)O1
active: Potency [19] 20.9 µM | Potency [2] 5.9 µM | Potency [4] 18.7 µM | Potency [5] 16.6 µM | Potency [7] 9.35 µM | Potency [8] 14.8 µM | Potency [10] 1.32 µM | Potency [11] 20.9 µM | Potency [12] 16.6 µM | Potency [15] 9.35 µM | Potency [16] 5.9 µM | Potency [17] 16.6 µM

CC(C)Nc1cc(C(F)(F)F)cc2nc(NC(=O)c3cccnc3)nn12
inactive: Potency [18] | Potency [3] | Potency [5] | Potency [6] | Potency [7] | Potency [8] | Potency [12]
active: Potency [1] 1.87 µM | Potency [11] 8.33 µM

O=C(O)Cn1nnc(-c2cc(N3CCC(Oc4cc(F)ccc4Br)CC3)no2)n1
inactive: Potency [19] | Potency [18] | Potency [2] | Potency [5] | Potency [6] | Potency [7] | Potency [8] | Potency [12] | viability [13] 126% | Potency [14] | Potency [15] | Potency [16] | Potency [17]
active: Potency [4] 8.33 µM

CC(C)c1noc(N2CCC(COc3ccc(-c4ccc(S(C)(=O)=O)cc4)nc3)CC2)n1
active: Potency [1] 9.35 µM | Potency [18] 0.418 µM | Potency [5] 13.2 µM | Potency [7] 16.6 µM | Potency [11] 8.33 µM | Potency [15] 3.72 µM | Potency [16] 2.64 µM | Potency [17] 7.43 µM
inactive: Potency [4] | Potency [8] | Potency [9] | Potency [12] | Potency [14]

Cc1cn(-c2cc(NC(=O)c3ccc(C)c(Nc4nccc(-c5cccnc5)n4)c3)cc(C(F)(F)F)c2)cn1
active: Potency [1] 11.8 µM | Potency [18] 20.9 µM | Potency [3] 26.4 µM | Potency [5] 18.7 µM | Potency [6] 23.5 µM | Potency [7] 20.9 µM | Potency [11] 13.2 µM | Potency [13] 26.4 µM
inactive: Potency [2] | Potency [4] | Potency [8] | Potency [10] | Potency [12] | Potency [14] | Potency [17]

COc1ccc2c(OCc3nnc4ccc(-c5ccccc5)nn34)ccnc2c1
inactive: Potency [1] | Potency [2] | Potency [3] | Potency [4] | Potency [5] | Potency [6] | Potency [7] | Potency [9] | Potency [14] | Potency [16]
active: Potency [15] 0.469 µM
